INHIBITION data for 115 compounds are collected here from ChEMBL document CHEMBL4513216, “Probing the Open Global Health Chemical Diversity Library for Multistage-Active Starting Points for Next-Generation Antimalarials” (ACS Infect Dis, 2020).

Molecules are shown by their SMILES. Among all 69,000 compounds or so, about 8,600 (12%) showed an effect of 50% or more. Many of the other results were omitted from the sample, so strong results are more common in it than they were.

The test has as its system Plasmodium berghei. Briefly: Screen against P. berghei liver stage (PbLuc), transformed with Luciferase, at 10uM. The class given is functional, HepG2. To be noted: tested at 10 uM.
With `Cc1cccc(CN2CCCC3(CCN(c4cccnc4)C3=O)C2)n1` (stereo not given), the INHIBITION was determined as 29%.
Under `COc1cc2nc(NCc3scnc3C)nc(N)c2cc1OC` stands 45%.
On to `CN1CCN(Cc2cccnc2)C(=O)C12CCN(CC1CCOC1)CC2` (stereo not given), for which the INHIBITION is 29.4%.
Under `COc1ccc(C(C)Nc2cnn(C)c(=O)c2Cl)cc1OC` (stereo not given) stands 68.9%.
Regarding `Clc1cc(CN2CCCCC2Cn2cncn2)c2ncccc2c1` (stereo not given), the INHIBITION is listed as -9.83%.
For `CSc1ccc(NC(=O)Cn2cc(NC(C)=O)cn2)cc1`, the INHIBITION turned out to be 33.7%.
Under `Cc1ccccc1-c1cc(C(=O)N2CCCC(n3ccnc3C)C2)[nH]n1` (stereo not given) stands 66.7%; under `CC(NC(=O)C1=NN(C)C(=O)CC1)c1ccccc1Cl` (stereo not given), 35.4%; under `CCCC(=O)N1CCN(Cc2cc(-c3ccncc3)nn2C)CC1`, 8.72%.
For `Cc1cc(N(C)C)nc(N2CCn3c(nnc3C3CC3)C2)n1`, the INHIBITION was found to be 21.2%.
For `CCc1nc(CCn2cc(-c3nccn3C)nn2)no1` the value was 23%; for `CC(C)c1noc(CNC2CCCN(Cc3noc(C4CC4)n3)C2)n1` (stereo not given), -42.1%.
Under `Oc1ccc([C@H]2Oc3cc(O)cc(O)c3C[C@@H]2O)cc1` stands 7.5%.
Under `CCN(C(=O)COc1nc(C(C)(C)C)no1)C1CC1` stands -1.75%; under `Cc1nn(C)c2c(=O)n(C(C)C)c(NCCc3ccccc3)nc12`, 87.2%.
For `Cc1c(I)cccc1C(=O)NCc1ncc[nH]1`, the INHIBITION was 57%.
For `Cc1cnn(CC2CCCN2C(=O)c2n[nH]c(=O)c3ccccc23)c1` (stereo not given) the value was -4.16%; for `c1cncc(O[C@H]2COCCN(CC3CC3)C2)c1`, 12.4%.
Under `CC1CCCN(CCNC(=O)c2ccn(-c3cccc(F)c3)n2)C1` (stereo not given) stands 51.1%.
For `CCOC(=O)CNC(=O)c1cc(-c2ccccc2)nc2ncnn12`, the INHIBITION was -5.22%.
For `CS(=O)(=O)c1cn[nH]c1C1CCCN(C(=O)Cn2cccn2)C1` (stereo not given) the value was 2.71%; for `CC(C1CCN(Cc2c(Cl)cncc2Cl)CC1)N1CCN(C)CC1` (stereo not given), 51.3%; for `c1ccc(Cc2nnc(CN3CCn4c(nnc4C4CC4)C3)o2)cc1`, 21.5%.
With `Cc1ccsc1CN1CCc2c(nc(N3CCCCC3C)[nH]c2=O)C1` (stereo not given), the INHIBITION came out at 85.7%.
For `CN(CC1(O)CCCC1)C(=O)c1cccc(Nc2cnccn2)c1` the value was 22%; for `CCOCc1cnc2n1CCN(C(=O)Cc1ccco1)C2C` (stereo not given), 10.5%.
For the compound `CC(C)(C)C(=O)N1CCC(c2nc(O)cc(-c3ccncc3)n2)CC1`, the INHIBITION stood at 11.1%.
Under `CC(=O)N1CC[C@H]2[C@H](C[C@@H](CN3CCCC3)N2c2nccs2)C1` stands 0.71%; under `Cc1nc2c(c(NCCCN3CCOCC3)n1)CCN(C)C2`, 59.7%; under `COCc1n[nH]c2c1CN(Cc1cccs1)C2`, 64.5%.
For `CC(CN1CCOCC1)n1cncc1-c1cnn(Cc2ccccc2)c1` (stereo not given) the value was -3.135%; for `CC(C)c1nnc2n1CCN(CCC(=O)Nc1sccc1C#N)C2`, 5.7%.
For `CCN1CCN(C(=O)C2CCOC2)c2ccccc21` (stereo not given) the value was 48.3%; for `Cc1cccc(S(=O)(=O)N2C[C@@H]3C[C@H](C(=O)NCC(C)C)[C@H](C2)O3)c1`, 45.2%; for `O=C(C1CCC1)N1CCC2(CCCN2CC2CC2)CC1`, 22.3%.
With `CC1CCCCN1CCNC(=O)c1ccn(-c2cccc(F)c2)n1` (stereo not given), the INHIBITION is 16.8%.
Take `COc1ccc(CCNC(=O)NCC(O)c2cccc(F)c2)cc1` (stereo not given): the INHIBITION is on record as 12.7%.
For `CC1c2ncc(COc3cccnc3)n2CCN1Cc1ccco1` (stereo not given) the value was 54.8%; for `Cc1nc(C)n(C2CCCN(C(=O)CCOCC(C)C)C2)n1` (stereo not given), 7.27%.
Consider `c1nc2n(c1CN1CCCC1)CCN(C1CCOCC1)CC2`, for which the INHIBITION came out at 80%.
Under `CNC(=O)c1cccc(CN2CCN(C3=NCC(C)(C)S3)CC2)c1` stands 28.7%.
Under `CCN(CC)c1ncccc1CNCc1cc2ccccc2s1` stands 5.91%.
As to `Cc1cnc(C(=O)N2CCCC(n3cncn3)C2)cn1` (stereo not given), the INHIBITION is given as 41.5%.
For `CCOC(=O)C1CCN(C(=O)CN2CCCC2c2ccccc2C)CC1` (stereo not given) the value was 70.1%; for `COc1ccc(Cl)cc1CC(=O)N1CCN(CCO)CC1`, 38.1%.
Under `O=C(Cc1cccc(O)c1)N1CCCC(OCc2cccnc2)C1` (stereo not given) stands 36.2%.
For `Cc1cc(C(=O)N(C)C)nc(C2(C)CCCN2c2ccnc(C)n2)n1` (stereo not given) the value was -41.025%.
Take `COCc1cnc2n1CCN(C(=O)c1cn(C)c3ccccc13)C2C` (stereo not given): the INHIBITION came to 16.8%.
`COc1ccc(C(=O)NCc2ccco2)nn1`: the INHIBITION worked out at 9.4%.
`Cc1cnc(C)c(N2C[C@H]3OC(=O)N(C4CCCC4)[C@H]3C2)n1`: the INHIBITION is 68.1%.
For `CCN(CC)C(=O)Cn1cc(C(=O)NCCc2nc(C)c(C)s2)nn1` the value was 39%; for `CC(C)n1cc(CN(Cc2ccsc2)CC2CCCO2)cn1` (stereo not given), 12.9%; for `CC(C)N1c2sc(-c3ccsc3)nc2CC1C(=O)NC1CCCC1` (stereo not given), 47.5%.
Take `Cc1cccc(CN2CCC3(CC(C(=O)NCC(C)C)=NO3)C2)c1` (stereo not given): the INHIBITION is 76.2%.
For `CC(C(=O)NCc1ccc(N2CCCCC2)nc1)n1cncn1` (stereo not given) the value was 7.12%; for `CC(=O)N1CCC(c2noc(C3CCC(=O)N3)n2)CC1` (stereo not given), 18.4%; for `Cc1cc(C)n(CC2CCCN2C(=O)CCNc2ncccn2)n1` (stereo not given), -9.4%.
Under `O=C(NC1CCS(=O)(=O)C1)c1cn(C2CC2)c(=O)c2ccccc12` (stereo not given) stands 43.9%; under `Cc1cc(C)nc(Nc2cc(C)nc(C3CCN(C(C)C)C3)n2)n1` (stereo not given), 11.685%.
`N#Cc1cccnc1OC1CCNCC1`: the INHIBITION was found to be 5.58%.
As to `Cc1nc2c(c(NC3CCN(Cc4ccccc4)CC3)n1)CCNCC2`, the INHIBITION is -4.28%.
For `O=C(c1ncccn1)N1C[C@@H]2COC[C@]2(COc2cccnc2)C1` the value was 46.6%.
For `COCc1ncc(CN2CC[C@@](O)(COC)C(C)(C)C2)cn1` the value was 31%; for `Cc1noc(C)c1CN1CCC2(CC1)CC(Oc1cccnc1)C2`, 30.5%.
For `CC(C)Cc1ccc(S(=O)(=O)NCCCN2CCNC(=O)C2)cc1` the value was -20.3%.
Regarding `Cc1nc(CN(C)C2CCN(CCC(=O)N3CCOCC3)C2)no1` (stereo not given), the INHIBITION is reported as 51.1%.
As for `CCn1ncc2c1CCCC2NCc1cccc2c1OCO2` (stereo not given), the INHIBITION is reported as 33.8%.
For `COCC(=O)N1CCCC1c1nccnc1Nc1ncccn1` (stereo not given) the value was 7.05%; for `CCOc1ccc(NC(C)=O)cc1S(=O)(=O)Nc1ccon1`, 7.83%; for `N#Cc1cccc(CN2Cc3nccn3CC(COCC3CC3)C2)c1` (stereo not given), -102%.
For `CC(=O)N(Cc1ncc(C)o1)C1CCN(CCn2cccn2)C1` (stereo not given) the value was 40.8%; for `CCN(C)C(=O)c1cnc(-c2noc3cc(N4CCCCC4)ccc23)s1`, 76.3%; for `O=C(NCCN1CCOCC1)c1ccc(-c2ccccc2)[nH]c1=O`, -14.1%.
For `Cc1nc(N)ccc1CC1COc2ccccc2C1` (stereo not given) the value was -27.9%; for `Cc1cc(C)c(CNC(=O)N(C)Cc2ccoc2)c(=O)[nH]1`, 26.5%.
With `CC1CCCCN1C(=O)c1ccn(COc2ccc(F)cc2)n1` (stereo not given), the INHIBITION was determined as -3.11%.
For `Cc1cccc(N2CCC3(CCN(Cc4ccccn4)CC3)CC2)n1` the value was 15.3%; for `COCCC(=O)N1C[C@@H](c2ccc(F)c(F)c2)[C@@]2(CCCC(=O)N2)C1`, 17.4%.
For `CCn1cc(NS(=O)(=O)c2ccc(Br)s2)c(C(N)=O)n1` the value was 61.6%.
Under `CC(C)c1nc(CC(=O)Nc2nc(CN3CCCCCC3)cs2)cs1` stands 59.7%.
On to `CCn1nc(C)c2c1cnn2CCNS(=O)(=O)c1cccs1`, for which the INHIBITION came out at 60.7%.
For `CCN(Cc1ccoc1)C(=O)C1CCN(C(=O)OC(C)(C)C)C1` (stereo not given) the value was -12.4%; for `Cc1[nH]nc(CCC(=O)N2C[C@@H]3CC[C@H]2CN(C(=O)N(C)C)C3)c1C`, 45.4%; for `Cc1nc(CN2CCCC(c3nc(C)n4c(C)c(C)sc34)C2)co1` (stereo not given), 19.6%.
Under `CN(Cc1nc2ccccc2s1)C1CCCN(c2cccnn2)C1` (stereo not given) stands 24.7%; under `Cc1cc(C)nc(NC(=O)NCCCSc2nncn2C)n1`, 9%; under `CN(Cc1cnccn1)S(=O)(=O)N1CCCC1c1ccco1` (stereo not given), 4.3%.
Under `O=C(CN(Cc1ccccc1)CC1CCOCC1)NC(=O)NC1CC1` stands 55.1%.
With `COCC(=O)N1CCN(Cc2cc(F)cc(Br)c2)CC1`, the INHIBITION was found to be -10.9%.
Under `CO[C@@H]1CC[C@H]2[C@H]1OCCN2C(=O)C1CCOCC1` stands 33%; under `Cc1ncc(CN(Cc2ccccn2)Cc2ccccc2Cl)n1C`, 69.4%; under `C[C@]1(O)CCN(Cc2nccs2)C[C@@H]1Oc1cccc(F)c1`, 26.3%.
Under `Cc1ccc(C)c(CSc2nnc(C(N)Cc3ccccc3)o2)c1` (stereo not given) stands 43.8%; under `Cc1nnc(Nc2cccc(C3CCN(Cc4ncc[nH]4)CC3)n2)s1`, -12.9%.
Under `COCCN1CCC2(CCN(CC3CC3)CC2)C1=O` stands 8.85%; under `COCC1CN(Cc2ccc(C)o2)Cc2nnn(CC3CC3)c21` (stereo not given), -8.19%; under `CN(C)c1cc(CNC(=O)c2ccc(O)nc2)ccn1`, 9.64%.
With `CS(=O)(=O)N1CCC2(CC1)CC(CC(=O)NCC1CC1)c1ccccc12` (stereo not given), the INHIBITION is 3.69%.
Regarding `CNC(=O)CC1c2cccnc2C(=O)N1Cc1ccccc1` (stereo not given), the INHIBITION was 19.2%.
On to `COc1ccc(CCNC(=O)NC2CCCC2)cc1OC`, for which the INHIBITION is -24.9%.
For `CC(NCC(=O)Nc1ccc(N2CCCCCC2)cc1)c1cccs1` (stereo not given) the value was 64.9%; for `CS(=O)(=O)N1Cc2ccccc2CC2(CCN(Cc3ccccn3)C2)C1` (stereo not given), 40%; for `CC(C)(CN1C[C@H](Nc2ncccn2)[C@@H](C2CC2)C1)N1CCOCC1`, 2.15%.
Regarding `OC1(CN2CCN(c3cccc(C(F)(F)F)c3)CC2)CNCCOC1` (stereo not given), the INHIBITION worked out at 41.5%.
With `CCc1nc(CN2CCCN(CC(O)c3ccccc3)CC2)no1` (stereo not given), the INHIBITION was -11.4%.
Under `O=C(CCc1nc2cc(Br)cnc2[nH]1)NCCN1CCOCC1` stands -7.28%.
Under `Cn1c(-c2ccccc2Cl)nc2cc(C(=O)NCCOCCO)cnc21` stands -50.7%.
With `CCc1noc(C2CCCCN2C(=O)c2ccn(C3CCCC3)n2)n1` (stereo not given), the INHIBITION was 6.32%.
For `CC(C)(C)CC(NC(=O)N1CCS(=O)(=O)CC1)C(F)(F)F` (stereo not given) the value was -47.8%; for `Cc1oc(C(=O)O)cc1S(=O)(=O)Nc1cc(Br)ccc1F`, -0.96%.
`CN(Cc1cc(=O)c(O)co1)C1CCCN(c2ccccc2)C1` (stereo not given): the INHIBITION is given as 7.93%.
In the case of `CCCc1ccc(C(=O)N2Cc3c(Cn4ccnc4)nn(C)c3C2)cc1`, the INHIBITION is recorded as 78.8%.
For `Cc1ccc(CN(Cc2c[nH]cn2)C2CC(C)(C)NC(C)(C)C2)o1` the value was 19.3%.
Turning to `CC(C)CN1CCN(C)C(CCO)C1` (stereo not given), the INHIBITION was 34.4%.
For `N#Cc1ccc(C(=O)N2CC[C@H]3[C@@H]2CCC(=O)N3c2cccnc2)cc1`, the INHIBITION is 23.9%.
